C diff HTS – blocks growth of Clostridium difficile. Clostridium difficile clinical isolate growth, OD600, 24 h; active compounds read low. growth activity, negative = inhibition, % at 16 µg/mL (by protocol). hit rate 0.25% among 86,000;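 active = mean growth activity at or below -80% and every replicate also at or below -80%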
Pf Dd2 growth – blocks growth of Plasmodium falciparum Dd2 parasites; P. falciparum Dd2 growth, SYBR Green, 72 h; active compounds read low; activity change, % at 10 µM; hit rate 2.3% among 94,000; in the data active = activity change below about -80%
Each line names hits and unclear results; the compound was inactive in the other large screens. Compounds with a hit are over-represented: about 2.3% of the library has one in this group of screens.

C[C@@H]1CN([C@H](C)CO)C(=O)c2cc(NC(=O)CCC(F)(F)F)ccc2O[C@H]1CN(C)C(=O)Nc1ccc2c(c1)OCO2	none
C[C@@H]1CN([C@H](C)CO)C(=O)c2ccccc2-c2ccccc2CO[C@@H]1CN(C)C(=O)Nc1cccc(Cl)c1Cl	none
CCCN(C)C[C@H]1OCCCC[C@@H](C)Oc2ccc(NS(=O)(=O)c3cccs3)cc2C(=O)N([C@@H](C)CO)C[C@@H]1C	Pf Dd2 growth -90
CC(=O)N[C@H]1CC[C@@H](CCNC(=O)Nc2ccc(C(F)(F)F)cc2)O[C@@H]1CO	none
C[C@H]1CN([C@@H](C)CO)C(=O)Cc2cc(NC(=O)Nc3ccccc3)ccc2O[C@H]1CN(C)Cc1ccc(C(F)(F)F)cc1	none
C[C@@H]1CN([C@H](C)CO)C(=O)c2cccc(NC(=O)CCCCCC(=O)Nc3ccccc3N)c2O[C@@H]1CN(C)CC1CC1	none
C[C@@H]1CN([C@@H](C)CO)C(=O)c2cc(NC(=O)Nc3cccc4ccccc34)ccc2O[C@@H](C)CCCCO[C@@H]1CN(C)Cc1ccc2c(c1)OCO2	Pf Dd2 growth -90.1 (no result: C diff HTS)
C[C@H](CO)N1C[C@H](C)[C@H](CN(C)C(=O)Nc2cccc3ccccc23)OCCCC[C@H](C)Oc2ccc(NS(=O)(=O)c3ccc(F)cc3)cc2C1=O	none
CCCN1C[C@H](C)[C@@H](OC)CN(C)C(=O)c2cc(NC(=O)c3cccc(F)c3)ccc2OC[C@H]1C	none
C[C@@H]1CN([C@H](C)CO)C(=O)c2cc(N(C)C)ccc2O[C@@H](C)CCCCO[C@H]1CN(C)C(=O)Nc1cccc2ccccc12	none (no result: Pf Dd2 growth)
COc1ccccc1S(=O)(=O)N(C)C[C@H]1OCc2ccccc2-c2c(n(C)c3ccccc23)C(=O)N([C@H](C)CO)C[C@@H]1C	Pf Dd2 growth -84.8
C[C@H](CO)N1C[C@H](C)[C@@H](CN(C)S(=O)(=O)c2ccc(F)cc2)Oc2cc(C#Cc3ccc(F)cc3)ccc2S1(=O)=O	none
Cc1ccc(S(=O)(=O)N(C)C[C@H]2Oc3ccc(NS(=O)(=O)c4c(C)noc4C)cc3CC(=O)N([C@H](C)CO)C[C@H]2C)cc1	none
Cc1noc(C)c1NC(=O)Nc1ccc2c(c1)C(=O)N([C@@H](C)CO)C[C@H](C)[C@@H](CN(C)Cc1ccc(Cl)c(Cl)c1)OCCCC[C@@H](C)O2	Pf Dd2 growth -85.3
Cc1ccccc1S(=O)(=O)N1C[C@@H](O)COC[C@H]2O[C@H](CC(=O)N3CCN(C)CC3)CC[C@@H]21	none (no result: Pf Dd2 growth)
COc1ccc2c3c([nH]c2c1)[C@H](CO)N(Cc1nccs1)CC31CN(Cc2ccncc2)C1	none
C[C@H]1CN([C@@H](C)CO)C(=O)c2c(c3ccccc3n2C)-c2ccccc2CO[C@@H]1CN(C)Cc1ccc(Oc2ccccc2)cc1	Pf Dd2 growth -87.5
COc1ccc2c3c(n(C)c2c1)[C@@H](CO)N(Cc1ccccc1F)CC31CCN(C(=O)C2CC2)CC1	none
O=C(C1CCOCC1)N1C[C@@H]2[C@H](c3ccccc31)[C@@H](CO)N2Cc1ccc(Cl)cc1	none
CCCN(C)C[C@H]1OCCCC[C@H](C)Oc2ccc(NS(=O)(=O)c3cccs3)cc2C(=O)N([C@H](C)CO)C[C@H]1C	Pf Dd2 growth inconclusive
CCC(=O)Nc1ccc2c(c1)OC[C@@H](C)N(C(=O)Cc1ccccn1)C[C@H](C)[C@H](OC)CN(C)C2=O	none
C[C@H](CO)N1C[C@H](C)[C@@H](CN(C)C(=O)Nc2ccc(C(F)(F)F)cc2)OCCCC[C@H](C)Oc2ccc(NC(=O)C3CCCCC3)cc2C1=O	Pf Dd2 growth -85.5
C[C@@H]1CCCCO[C@H](CN(C)S(=O)(=O)c2ccccc2)[C@H](C)CN([C@@H](C)CO)C(=O)c2cc(NC(=O)C3CCCCC3)ccc2O1	none
Cc1noc(C)c1S(=O)(=O)N(C)C[C@@H]1OCCCC[C@H](C)Oc2ccc(NC(=O)Nc3cccc4ccccc34)cc2C(=O)N([C@H](C)CO)C[C@H]1C	none
CN1CCN(C(=O)C[C@@H]2CC[C@@H]3[C@H](COC[C@@H](O)CN3C(=O)C3CCCC3)O2)CC1	none (no result: C diff HTS)
C[C@H](CO)N1C[C@H](C)[C@@H](CN(C)CC2CCCCC2)Oc2c(NC(=O)CCCCCC(=O)Nc3ccccc3N)cccc2C1=O	Pf Dd2 growth -88
C[C@@H]1CCCCO[C@H](CN(C)C(=O)CCCN(C)C)[C@H](C)CN([C@@H](C)CO)C(=O)c2cc(NC(=O)Nc3ccc(C(F)(F)F)cc3)ccc2O1	Pf Dd2 growth -88.0 (no result: C diff HTS)
C[C@@H]1CN([C@@H](C)CO)C(=O)c2c(c3ccccc3n2C)-c2ccccc2CO[C@@H]1CN(C)S(=O)(=O)c1ccccc1F	none
C[C@@H]1CCCCO[C@H](CN(C)C(=O)Nc2ccc(C(F)(F)F)cc2)[C@H](C)CN([C@H](C)CO)C(=O)c2cc(NC(=O)C3CCCCC3)ccc2O1	none
CCCNC(=O)N1CCC2(CC1)CN(S(C)(=O)=O)[C@H](CO)c1c2c2ccc(OC)cc2n1C	Pf Dd2 growth -83.3
COc1ccccc1-c1ccc([C@H]2[C@@H](CO)N(C(=O)NC(C)C)[C@H]2C#N)cc1	none
C[C@@H]1CN([C@H](C)CO)C(=O)c2ccccc2-c2ccccc2CO[C@H]1CN(C)C(=O)Nc1cccc(Cl)c1Cl	Pf Dd2 growth -94
C[C@H]1CCCCO[C@H](CN(C)C(=O)Nc2ccc3c(c2)OCO3)[C@@H](C)CN([C@@H](C)CO)C(=O)c2cc(NC(=O)C3CCCCC3)ccc2O1	Pf Dd2 growth -88.8
O=C(C[C@H]1C=C[C@@H](NC(=O)c2ccncc2)[C@H](CO)O1)Nc1ccccc1	none
CCC(=O)N[C@@H]1CC[C@@H](CCNC(=O)Nc2ccc(C(F)(F)F)cc2)O[C@@H]1CO	none (no result: C diff HTS)
Cc1noc(C)c1S(=O)(=O)N(C)C[C@H]1OCCCC[C@H](C)Oc2ccc(NC(=O)Nc3cccc4ccccc34)cc2C(=O)N([C@@H](C)CO)C[C@@H]1C	Pf Dd2 growth -85
COc1ccc(S(=O)(=O)Nc2ccc3c(c2)CC(=O)N([C@@H](C)CO)C[C@H](C)[C@H](CN(C)S(=O)(=O)c2ccc(C)cc2)O3)cc1	Pf Dd2 growth -86
CC(C)NC(=O)[C@@]1(C)c2ccccc2C(=O)N(Cc2ccccc2)[C@H]1c1ccc(CO)cc1	none (no result: Pf Dd2 growth)
COc1ccc2c3c([nH]c2c1)[C@H](CO)N(Cc1ccc(Cl)cc1)CC31CN(Cc2nccs2)C1	Pf Dd2 growth -86.2
C[C@@H]1CN([C@H](C)CO)C(=O)c2cc(NC(=O)c3ccccc3)ccc2O[C@@H](C)CCCCO[C@@H]1CN(C)C(=O)Nc1cccc2ccccc12	Pf Dd2 growth -89
C[C@H]1CCCCO[C@H](CN(C)C(=O)Nc2ccc(C(F)(F)F)cc2)[C@@H](C)CN([C@@H](C)CO)C(=O)c2cc(NC(=O)Nc3ccc(C(F)(F)F)cc3)ccc2O1	none
C[C@@H]1CCCCO[C@H](CN(C)C(=O)Nc2ccc(F)cc2)[C@H](C)CN([C@@H](C)CO)C(=O)c2cc(NC(=O)C3CCCCC3)ccc2O1	none
CNC[C@H]1Oc2ccc(NC(=O)Nc3ccc4c(c3)OCO4)cc2CC(=O)N([C@@H](C)CO)C[C@H]1C	none
C[C@H](CO)N1C[C@H](C)[C@H](CN(C)C(=O)c2cc(Cl)cc(Cl)c2)OCc2ccccc2-c2c(n(C)c3ccccc23)C1=O	Pf Dd2 growth -86.7
COc1ccc(S(=O)(=O)N(C)C[C@@H]2OCc3ccccc3-c3c(n(C)c4ccccc34)C(=O)N([C@@H](C)CO)C[C@@H]2C)cc1	Pf Dd2 growth -87.2 (no result: C diff HTS)
Cc1noc(C)c1S(=O)(=O)N(C)C[C@H]1OCCCC[C@H](C)Oc2ccc(NC(=O)Nc3cccc4ccccc34)cc2C(=O)N([C@H](C)CO)C[C@H]1C	Pf Dd2 growth -92

Compound activity from PubChem BioAssay.
